Screens as filed in PubChem BioAssay.
NS3h inh CB: blocks HCV NS3 helicase binding to DNA; AID 687043; NS3h Cy5-dT15 DNA binding, fluorescence polarization; hit rate 1.6% among 16,000; inhibition, % at 100 µM;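 active = inhibition above the average over every tested compound plus 3 SD, cut at about 40% in these data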
Cy5 interf NS3h: Cy5 fluorescence interference, HCV helicase counter-screen. fluorescence interference ratio at 100 µM. hit rate 6% among 16,000. Cy5-dT15 DNA with NS3h; actives lie on both sides; signal over control mean, under 1 quenches;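 active = compound fluorescence over control fluorescence at most 0.8, a quencher, or at least a set upper limit, an enhancer; inactive = ratio between 0.8 and the set upper limit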
* = called active by the depositor. Only some compounds are listed: those with a hit (about 6.9% of all), similar ones and a draw of the others.

SMILES	NS3h inh CB	Cy5 interf NS3h
COc1cc(NS(=O)(=O)c2ccc([N+](=O)[O-])cc2)cc(OC)c1	9	1
O=C1c2ccccc2C(=O)C1(Nc1ccc(F)cc1)c1ccccc1	17	0.98
COc1ccc(NC(=O)CN(c2ccc(OC)cc2)S(C)(=O)=O)cc1	7	1
COc1cc(/C=C2\C(=O)NN(c3ccccc3)C2=O)cc(Br)c1OCC(=O)O	29	1.1
CCOC(=O)c1c(N)c(C#N)n2c1CCC2	2	1
CC(=O)c1ccc(N2C(=O)c3ccccc3C2=O)cc1	8	1
Cc1cc(=O)n2c([nH]c3ccccc32)c1C(=O)O	30	0.79*
N/N=C1\NC(=O)C(Cc2cccc([N+](=O)[O-])c2)S1 (stereo not given)	10	1.1
COc1ccc(N2C(=O)C3C4c5ccccc5C(C)(c5ccccc54)C3C2=O)cc1 (stereo not given)	6	1
Oc1ccc(Br)cc1CN1CCN(Cc2cccc3ccccc23)CC1	-8	0.93
Cc1ccc(/C=C2/SC(=S)NC2=O)s1	13	0.79*
O=C1CSC2(N1)C1CC3CC(C1)CC2C3 (stereo not given)	-1	1.2*
O=C(Nc1ccc(OC(F)(F)F)cc1)c1cc2n(n1)C(C(F)(F)F)CC(c1cccs1)N2 (stereo not given)	9	0.71*
C/C(=N/N=C\c1ccccc1)C1C(=O)c2ccccc2C1=O	0	0.68*
O=C(c1ccc2c(c1)OCCO2)C1CC1	0	1.1
O=C1NC(=O)N(c2cccc(Br)c2)C(=O)/C1=C/c1ccc(O)c(Cl)c1	25	1
CN(C)c1ccc(C(=O)N2CCN(c3ccccc3)CC2)cc1	-3	0.96
COc1ccc(/C=C2\C(=O)NC(=O)N(c3cc(C)cc(C)c3)C2=O)c(OC)c1	11	1.2
CCC(=O)NC(c1ccc(OC)c(OC)c1)c1c(O)ccc2ccccc12 (stereo not given)	5	1
CN1CCN(c2ccc(/C=C3\NC(=S)NC3=O)cc2[N+](=O)[O-])CC1	1	0.61*
Cc1cccc(OCc2nnc(NC(=O)Nc3ccc(Cl)cc3)s2)c1C	7	1
O=C1C2=C(Nc3[nH]n(-c4ccccc4)c(=O)c3C2c2ccccc2)c2ccccc21 (stereo not given)	6	0.76*
COc1ccc(N=C2C(=O)Nc3ccc(C)c(Br)c32)cc1	21	0.66*
Cc1cc(C(F)(F)F)nn1CC(=O)Nc1sc2c(c1C(N)=O)CCC(C)C2 (stereo not given)	10	0.75*
O=C(NC(=S)Nc1cccc(NC(=O)c2ccccc2Cl)c1)c1ccco1	44*	0.87
SMILES	NS3h inh CB	Cy5 interf NS3h
NC(=O)CN1C(=O)/C(=C2\SC(=S)N(Cc3ccccc3)C2=O)c2ccccc21	7	0.8*
CC(=O)Nc1cccc(C(=O)/C=C/c2ccc(/C=C/C(=O)c3cccc(NC(C)=O)c3)cc2)c1	14	1.2
O=C(Nc1nc2ccc(Cl)cc2s1)C(c1ccccc1)c1ccccc1	-2	0.93
COc1ccc(CN2CCN(Cc3ccc(C)cc3)CC2)cc1OC	-9	1
Cc1ccc(N2C(=O)CC(NC3CCN(Cc4ccccc4)CC3)C2=O)cc1 (stereo not given)	10	1.3*
O=C1C2C3CCC(O3)C2C(=O)N1c1cccc([N+](=O)[O-])c1 (stereo not given)	0	0.9
CC(C)(C)NC(=O)c1cc(N)cc(N)c1	1	1.1
O=C(Nc1ccc2oc(-c3cccnc3)nc2c1)c1ccncc1	2	1.1
O=C1NC(=O)N(c2cccc(Cl)c2)C(=O)/C1=C/c1ccc(O)c(Cl)c1	12	0.99
C=C(C)c1cccc(C(C)(C)NC(=O)N2CCN(C/C=C/c3ccccc3)CC2)c1	10	0.65*
Cc1ccc(C2=C/C(=C\c3ccc(-c4ccccc4C(=O)O)o3)C(=O)O2)cc1	24	0.79*
COC(=O)c1cc(OC)cc([N+](=O)[O-])c1	4	1
Cc1cccc(Cl)c1NC(=O)C1CC(=O)N(c2ccc(Br)cc2)C1 (stereo not given)	19	1.1
COc1ccccc1CNC(=O)c1ccc(CN(c2ccccc2)S(C)(=O)=O)cc1	7	0.97
Cc1ccc2nc(-c3cccc(NC(=S)NC(=O)c4ccco4)c3)oc2c1	8	1
O=c1c2c(nc3cc(-c4cccc(Cl)c4)[nH]n13)CCS2	-51	0.72*
O=C1C(=O)N(c2nccs2)C(c2ccc(F)cc2)C1=C(O)c1ccc(Cl)cc1 (stereo not given)	9	0.96
O=C1c2cc(S(=O)(=O)Nc3ccncc3)ccc2-c2ccc(S(=O)(=O)Nc3ccncc3)cc21	15	0.92
CCOC(=O)C1C(=O)CC(O)(c2cccc(Br)c2)CC1C=C(Cl)Cl (stereo not given)	10	0.84
O=C(c1ccc(OCc2ccccc2)cc1)N1CCN(c2ccc([N+](=O)[O-])cc2)CC1	10	1
NC(=O)c1cc2nc(-c3cccs3)cc(C(F)(F)F)n2n1	11	0.66*
COc1cc(/C=C2\C(=O)NC(=O)N(c3ccc(Cl)cc3)C2=O)c([N+](=O)[O-])cc1OC	18	1.1
O=C1NC(=S)N/C1=C\c1ccccc1	16	1.2*
Cc1ccc2c(-c3ccc([N+](=O)[O-])cc3)cc(=O)[nH]c2c1	1	0.62*
COc1cc(NC(=O)c2cccc([N+](=O)[O-])c2)ccc1NC(=O)c1ccco1	-15	0.73*
SMILES	NS3h inh CB	Cy5 interf NS3h
COc1ccc(OC)c(N(CC(=O)NCCc2ccc(OC)c(OC)c2)S(=O)(=O)c2ccc(OC)c(OC)c2)c1	7	1
Cc1ccc(C(=O)N/C(=C/c2cccnc2)c2nc3ccccc3[nH]2)cc1	-8	0.8*
COc1ccc2c(=O)cc(C(Cl)(Cl)Cl)oc2c1	15	0.65*
COc1ccc(NC(=O)CN(c2cccc([N+](=O)[O-])c2)S(=O)(=O)c2ccccc2)cc1	-2	1
COc1ccccc1C(=O)Nc1ccc(Br)cc1	0	0.91
C=CCOc1ccc(/C=C2\SC(=S)N(c3ccc([N+](=O)[O-])cc3)C2=O)cc1OC	4	1
COc1ccc(OC)c(/C=C2/SC(=S)N(CNc3cccc(Cl)c3)C2=O)c1	22	0.6*
O=C(c1cccc(C#Cc2ccccc2)c1)N1CCN(C/C=C/c2ccccc2)CC1	17	0.97
Cc1cc(C)c2nc(Nc3nc4ccccc4c(=O)[nH]3)nc(C)c2c1	-6	0.96
CN(C)c1ccc(/C=C2\C(=O)Oc3ccccc3C2=O)cc1	26	1.1
Cc1ccc(S(=O)(=O)NC(=NC(Cc2ccccc2)C(=O)O)c2ccccc2)cc1 (stereo not given)	20	0.74*
CS(=O)(=O)N1CCN(C(=O)c2ccc(-c3ccccc3)cc2)CC1	0	0.62*
COc1ccc(Oc2ccc(N)cc2)cc1	-12	0.92
COC(=O)c1cc(NC(=O)COc2ccccc2[N+](=O)[O-])cc(C(=O)OC)c1	-4	0.91
O=C(O)c1c(-c2ccccc2)oc2ccc(OCc3ccccc3)cc12	11	0.92
